Among all 360,000 compounds or so, about 16,000 (4.4%) were called active. Inconclusive results (about 9%) are left out. The list comes from a sample in which actives are over-represented; it also holds similar structures and randomly drawn compounds. Unmarked numbers belong to inactive results. The call rests on the fitted dose curve; in most records, active means well fitted inhibition curve with a large enough effect; inconclusive means small, poorly fitted or top-dose-only effect; inactive means no such curve, though single readings can be large or run the other way.

50 compounds from PubChem BioAssay AID504333 (National Center for Advancing Translational Sciences (NCATS), 2011) can be followed below.
On the % scale 0 is the no-effect control and ±100 the full control effect; potency means the concentration at half of the fitted maximal effect.

For this assay, the target named is Bromodomain adjacent to zinc finger domain protein 2B (Homo sapiens) (UniProt Q9UIF8). The assay is described as follows: qHTS Assay for Inhibitors of BAZ2B. Further: nearly all actives have a fitted effect of over 60% in size. The following applies: AlphaScreen BAZ2B-H3K14Ac peptide displacement; series mostly up to 114 µM; activity change, negative = inhibition: at the top concentration. Put shortly: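 Protein-peptide AlphaScreen: BAZ2B 50 nM, b-H3K14Ac 50 nM, 1x PBS pH 7.4 + 0.01% Tween-20. Preincubation 30 min RT; cpd 30 min RT (top 110 uM); beads 20 min RT, light-protected.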
Sequence of Bromodomain adjacent to zinc finger domain protein 2B (Homo sapiens) (Q9UIF8 whole entry, looked up, the tested form may be a part): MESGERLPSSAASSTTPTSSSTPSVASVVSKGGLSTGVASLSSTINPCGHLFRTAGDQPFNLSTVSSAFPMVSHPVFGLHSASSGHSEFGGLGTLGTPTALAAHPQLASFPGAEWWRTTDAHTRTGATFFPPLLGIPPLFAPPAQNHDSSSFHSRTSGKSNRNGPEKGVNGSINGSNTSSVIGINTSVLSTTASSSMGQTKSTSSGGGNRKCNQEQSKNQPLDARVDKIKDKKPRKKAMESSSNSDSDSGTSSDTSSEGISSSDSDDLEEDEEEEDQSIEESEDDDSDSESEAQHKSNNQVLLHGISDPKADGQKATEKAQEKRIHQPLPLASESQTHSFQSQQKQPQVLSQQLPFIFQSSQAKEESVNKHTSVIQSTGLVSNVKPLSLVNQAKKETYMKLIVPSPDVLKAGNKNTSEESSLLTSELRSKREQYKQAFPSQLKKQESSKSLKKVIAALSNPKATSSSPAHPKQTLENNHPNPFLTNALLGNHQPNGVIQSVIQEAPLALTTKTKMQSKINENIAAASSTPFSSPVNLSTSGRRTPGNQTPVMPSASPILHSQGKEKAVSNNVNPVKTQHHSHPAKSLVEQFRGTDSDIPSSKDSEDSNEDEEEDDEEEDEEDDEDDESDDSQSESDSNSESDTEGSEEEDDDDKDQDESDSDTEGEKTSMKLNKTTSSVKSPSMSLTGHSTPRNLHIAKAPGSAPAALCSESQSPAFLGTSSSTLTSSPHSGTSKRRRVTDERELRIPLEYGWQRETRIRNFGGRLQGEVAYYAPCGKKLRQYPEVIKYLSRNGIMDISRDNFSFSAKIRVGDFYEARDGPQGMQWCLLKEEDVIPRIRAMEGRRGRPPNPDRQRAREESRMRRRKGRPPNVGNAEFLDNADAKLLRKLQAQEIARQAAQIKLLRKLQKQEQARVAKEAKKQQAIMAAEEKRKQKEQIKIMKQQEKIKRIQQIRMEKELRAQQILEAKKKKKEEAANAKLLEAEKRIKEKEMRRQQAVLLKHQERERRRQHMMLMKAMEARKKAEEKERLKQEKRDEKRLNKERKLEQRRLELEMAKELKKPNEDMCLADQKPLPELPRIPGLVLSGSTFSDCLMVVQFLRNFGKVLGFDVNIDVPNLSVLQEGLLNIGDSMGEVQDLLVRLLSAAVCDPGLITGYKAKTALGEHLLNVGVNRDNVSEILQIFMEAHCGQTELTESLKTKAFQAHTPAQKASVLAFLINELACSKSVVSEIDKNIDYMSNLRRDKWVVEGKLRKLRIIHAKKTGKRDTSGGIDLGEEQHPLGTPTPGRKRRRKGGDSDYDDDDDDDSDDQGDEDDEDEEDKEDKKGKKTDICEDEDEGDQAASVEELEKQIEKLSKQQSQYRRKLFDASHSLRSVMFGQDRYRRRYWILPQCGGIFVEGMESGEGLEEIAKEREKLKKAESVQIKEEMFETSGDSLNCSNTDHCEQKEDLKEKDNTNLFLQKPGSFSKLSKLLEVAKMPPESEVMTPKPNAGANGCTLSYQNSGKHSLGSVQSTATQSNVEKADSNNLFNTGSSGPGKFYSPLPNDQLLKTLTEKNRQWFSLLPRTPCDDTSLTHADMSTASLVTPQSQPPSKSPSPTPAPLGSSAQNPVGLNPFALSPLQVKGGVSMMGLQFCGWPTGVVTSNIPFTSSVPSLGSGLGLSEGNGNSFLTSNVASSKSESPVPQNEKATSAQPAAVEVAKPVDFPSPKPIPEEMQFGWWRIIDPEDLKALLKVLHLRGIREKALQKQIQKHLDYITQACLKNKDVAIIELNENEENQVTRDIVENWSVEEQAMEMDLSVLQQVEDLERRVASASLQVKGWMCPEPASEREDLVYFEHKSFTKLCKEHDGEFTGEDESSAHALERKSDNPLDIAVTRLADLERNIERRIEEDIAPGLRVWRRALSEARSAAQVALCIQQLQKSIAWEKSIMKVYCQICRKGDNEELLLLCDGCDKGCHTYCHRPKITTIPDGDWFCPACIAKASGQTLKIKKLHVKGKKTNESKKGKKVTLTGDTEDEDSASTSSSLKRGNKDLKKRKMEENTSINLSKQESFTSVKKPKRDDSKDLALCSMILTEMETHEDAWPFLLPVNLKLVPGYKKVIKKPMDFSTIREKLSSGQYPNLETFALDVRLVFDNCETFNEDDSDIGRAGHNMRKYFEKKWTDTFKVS
On to `Cc1ccc(Cl)cc1N(C)C(=O)C1CCCN(c2ncnc3onc(-c4ccc(F)cc4)c23)C1` (stereo not given), for which the “activity change, negative = inhibition” value was 3.17% [at 57.1 µM].

Take `COc1ccc(NS(=O)(=O)c2cc3c4c(c2)CC(=O)N4CCC3)cc1Cl`: the “activity change, negative = inhibition” value is -8%. Turning to `CC(C)(C)NC(=O)C(=O)NN=C1CCCCCCC1`, the “activity change, negative = inhibition” value is -23.6%. The same measure, in the same setting: the same measure for `Cc1ccc(-n2ncc(C(=O)N(C)Cc3ccccc3)c2-n2cccc2)cc1`: -21.1%; for `O=[N+]([O-])c1cccc(/C=N/Nc2ncc(Br)cn2)c1`: 10.5%; for `CC(OC(=O)CN1C(=O)COc2ccccc21)C(=O)NCc1ccc(F)cc1` (stereo not given): 13.9%.

Consider `O=C(CN1C(=O)S/C(=C\c2ccccc2Cl)C1=O)NC1C=CS(=O)(=O)C1` (stereo not given), for which the “activity change, negative = inhibition” value is -14.2%. The same measure, in the same setting: the same measure for `O=C(c1ccc2c(c1)N(Cc1ccc(Cl)cc1)C(=O)c1ccccc1S2(=O)=O)N1CCCCC1`: -21%; for `CCOc1cc(C(=O)O)ccc1OCCOc1ccccc1`: -16.1%.

On to `COc1cccc(OCCCN2CCCCCC2)c1`, for which the Potency is 56.2 µM (active).

Regarding `COc1ccc(NC(=O)CSc2nc3ccccc3n2CC(=O)N2CCCCC2C)cc1` (stereo not given), the “activity change, negative = inhibition” value is -14.8%.

Consider `COc1ccc(Cl)cc1NC(=O)c1sc2nc3c(cc2c1N)CN(C)CC3`, for which the “activity change, negative = inhibition” value was -14.9%.

For `COCCCNC(=O)c1ccc(NC(=O)c2nsc3ccccc23)cc1`, the “activity change, negative = inhibition” value was -0.501%. Still for that read-out and setting: the figure for `CN1CCN(c2ccc(NC(=O)c3ccccc3)cc2)CC1` is -15.9%; for `Cc1ccccc1NC(=O)Cn1c(=O)n(CCc2ccccc2)c(=O)c2ccccc21` it is 1.27%. Still for that read-out and setting: the figure for `O=C(CN1c2ccccc2S(=O)(=O)c2ccccc21)Nc1cccc(C(F)(F)F)c1` is -20%. For the compound `Cc1ccsc1C(=O)NCCc1ccco1`, the Potency was 56.2 µM (active). Turning to `Cc1n[nH]c(=O)nc1N/N=C/c1cccs1`, the Potency was 17.8 µM (active).

On to `CC(C)Sc1oc(-c2cccs2)nc1S(=O)(=O)c1ccc(Cl)cc1`, for which the “activity change, negative = inhibition” value is -4.8%. Same read-out and setting: the figure for `CC(C)NC(=O)C(=O)N/N=C/c1ccco1` is 6.63%. The same measure, in the same setting: the same measure for `Cc1c(-c2nc(-c3ccc4c(c3)OCO4)no2)nnn1-c1ccc(Br)cc1F`: -12.6%; for `COC(=O)c1ccccc1NC(=O)Cn1c(=O)cc(C)c2c(C)nn(-c3cccc(Cl)c3C)c21`: -12.2%. As to `Cc1ccc(OCCSc2nc(C)c(Cc3ccccc3)c(=O)[nH]2)cc1`, the “activity change, negative = inhibition” value was -2.49%. Consider `O=C(C1=C(O)C(=O)N(CCOCCO)C1c1ccccn1)c1cccs1` (stereo not given), for which the Potency was 50.1 µM (active).

On to `CC(=O)N(C)c1ccc(NC(=O)C(F)(F)F)cc1`, for which the “activity change, negative = inhibition” value was 0.95%.

Regarding `COc1ccc(Cc2nc3ccc(C(=O)NCc4ccccc4Cl)cc3o2)cc1`, the “activity change, negative = inhibition” value was -10.8%.

Turning to `COc1ccc(C2=NC(c3ccncc3)=Nc3ccc(Br)cc3N2)cc1`, the Potency was 28.2 µM (active). On to `CC(=O)N1CCCc2cc(S(=O)(=O)N3CCC(C(=O)NCc4ccc(F)cc4)CC3)ccc21`, for which the “activity change, negative = inhibition” value is -6.68%. On the same count and under the same terms, the same measure for `Cc1cccc(S(=O)(=O)c2cn(Cc3ccccc3)c3cc(N4CCOCC4)c(F)cc3c2=O)c1`: 0.496%. With `CCN(CC)CCOCCOc1ccc(Cl)c2ccccc12`, the Potency is 79.4 µM (active). As to `C/C(=C\C(=O)c1ccccc1)Nc1cccc(O)c1`, the Potency was 50.1 µM (active). Take `Cc1cc(C)cc(N)c1`: the “activity change, negative = inhibition” value was 0.691%. On the same count and under the same terms, the same measure for `Cc1ccc(CN2COc3cc(C)c4c(oc(=O)c5ccccc54)c3C2)cc1`: -9.36%. For `CCOC(=O)c1c(NC(=S)NC)sc2c1CCCC2`, the “activity change, negative = inhibition” value was -3.22%. On the same count and under the same terms, the figure for `Cc1ccc(CN2CCC(CNC(=O)c3cnn(-c4ccc(C)cc4)c3C3CCN(C(=O)OC(C)(C)C)CC3)CC2)cc1` is -7.01% [at 57.1 µM]; for `Cc1ccc(-c2cn3c(n2)sc2cc(C(=O)NCCCc4ccccc4)ccc23)cc1` it is -0.904%; for `O=C(CSc1ncc(S(=O)(=O)c2ccc(Br)cc2)c(=O)[nH]1)Nc1ccc2c(c1)OCCO2` it is -25.2%. Consider `CCN(CC)S(=O)(=O)c1ccc2c(c1)N(CC(=O)NCC(C)c1ccccc1)C(=O)CO2` (stereo not given), for which the “activity change, negative = inhibition” value is -35.7%. As to `CCOC(=O)c1c(NC(=O)CSc2nnc(Cc3csc(N)n3)n2C)sc(C)c1C`, the Potency is 12.6 µM (active). Regarding `Cc1cc(C)cc(NC(=S)NCCc2c[nH]c3ccccc23)c1`, the Potency was 28.2 µM (active). On to `Cc1ccc(-n2c(SCC(=O)Nc3cccc(F)c3)nc3c(oc4ccccc43)c2=O)cc1C`, for which the “activity change, negative = inhibition” value was -4.2%.

`O=C(Nc1ccccc1)O/N=C1\CCCCC1c1ccc([N+](=O)[O-])cc1[N+](=O)[O-]` (stereo not given): the “activity change, negative = inhibition” value was -10.1%. The same measure, in the same setting: the figure for `CCOC(=O)c1ccc(CN(Cc2ccccc2)S(=O)(=O)c2ccc(Cl)cc2)cc1` is 47.5%. Regarding `COc1ccc(C(=O)c2c(C)c(CCC#N)n3ccccc23)c(OC)c1`, the “activity change, negative = inhibition” value was -17.9%. For `O=S(=O)(NC1CCCCC1N1CCN(c2ccccc2F)CC1)c1ccccc1` (stereo not given), the “activity change, negative = inhibition” value was -10.1% [at 57.1 µM].

On to `CCc1cnc2c(c1SCC(=O)N1CCC(C)CC1)c(=O)n(C)c(=O)n2C`, for which the “activity change, negative = inhibition” value was -4.76%. Turning to `CCOc1cc(/C=N/NC(=O)c2cc(-c3ccccc3)nc3ccccc23)ccc1O`, the “activity change, negative = inhibition” value is -0.596%. For `Cc1ccc(C)c(Cn2c(CCCNC(=O)C3CCCCC3)nc3ccccc32)c1`, the “activity change, negative = inhibition” value was -25.4%. Consider `CN1C=CC=C/C1=C1\SC(=S)N(Cc2ccccc2)C1=O`, for which the Potency is 50.1 µM (active).

Regarding `CC(=O)Nc1cccc(-c2csc(Nc3cccc(C)n3)n2)c1`, the “activity change, negative = inhibition” value is -4.54%.
